Experiment [1] can be described thus: AP1 Signaling Pathway (AID 357; active means well fitted curve in either direction with a large enough effect, not every such curve was filed as active;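 further: ME-180 reporter cells stimulated with EGF at its EC50 level; on the % scale 0 is the no-effect control and ±100 the full control effect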). Conditions: ME-180 AP-1-bla reporter, EGF-induced, beta-lactamase ratio, 5 h; at 7.69 µM (top of the series) unless noted. The gist of the method: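 Modulation of EGF-driven AP-1 transcription was assessed with a beta-lactamase reporter in ME-180 cells. Compound and EC50 EGF were co-incubated 5 hours at 37 °C before 2.5-hour CCF4 loading at room temperature and dual-emission reading.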

The target of experiment [2] is Cytochrome P450 1A2 (Homo sapiens) (UniProt P05177). Kind of experiment: p450-cyp1a2 (AID 410; calls by dose curve; further: potency means the concentration at half of the fitted maximal effect). The gist of the method:
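Inhibition was calculated relative to 57 uM furafylline (full inhibition). The reaction used human CYP1A2 at 20nM with Luciferin-ME at its Km, 100uM, driven by an NADPH-regenerating system for 60 min at room temperature.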

Experiment [3] can be described thus: NFAT Signaling Pathway (AID 444; active means well fitted curve in either direction with a large enough effect, not every such curve was filed as active;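 further: carbachol stimulus at about its EC50 of 1 µM final; on the % scale 0 is the no-effect control and ±100 the full control effect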). Conditions: Jurkat NFAT-bla M1, carbachol, beta-lactamase ratio, 5 h; at 7.69 µM (top of the series) unless noted. A digest of the protocol: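 Read-out: CCF4 FRET ratio (460 nm/530 nm) after 1 h RT dye loading, used for %activity and AC50 from titration series. Cells: Jurkat NFAT-β-lactamase/M1 line, treated with compound plus 1 uM carbachol for 5 h, 37 °C.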

Experiment [4] can be described thus: Stat Signaling Pathway (AID 446; active means well fitted curve in either direction with a large enough effect, not every such curve was filed as active;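 further: ME-180 cervical cancer cells given 40 pM IL-6 alongside compound; SIE-controlled beta-lactamase reporter measured as 460/530 nm FRET emission ratio; on the % scale 0 is the no-effect control and ±100 the full control effect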). The note with it: ME-180 SIE beta-lactamase reporter, IL-6 stimulated, 5 h; at 7.69 µM (top of the series) unless noted. The gist of the method: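 Screening format detects activators and inhibitors alike: ME-180 SIE-bla cells stimulated at 40 pM IL-6 for 5 hrs with compound, then dual-emission beta-lactamase read at 405 nm excitation.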

For experiment [5], the target named is Glucocorticoid receptor (Homo sapiens) (UniProt P04150). In words: GR-GFP Redistribution (AID 450;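 active means compounds whose dose series gives a full or clear partial fitted curve of increased nuclear translocation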; further: potency means the concentration at half of the fitted maximal effect). The note with it: U2OS GR-GFP nuclear translocation, laser cytometry, 2 h.
Experiment [6] shares this target. Kind of experiment: GR-EFC Redistribution (AID 451; calls by dose curve; further: potency means the concentration at half of the fitted maximal effect). Conditions: CHO-K1 GR-EFC translocation, beta-gal luminescence, 2 h. The gist of the method: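 Translocation of GR-ED fusion to nuclear EA restores b-gal, read by luminescence after 1 h room-temperature detection. Engineered CHO-K1 biosensor cells, 1,000/well, exposed 2 h at 37 C to titrations up to 46 uM final.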

The target of experiment [7] is Mitogen-activated protein kinase 10 (Mus musculus) (UniProt Q61831). Kind of experiment: JNK3 AlphaScreen Assay (AID 530; active means well fitted curve in either direction with a large enough effect, not every such curve was filed as active;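 further: kinase came from lysate of stimulated human HepG2 cells; signal reports phosphorylation of biotinylated GST-cJun 1-79 at Ser73 with 10 µM ATP; on the % scale 0 is the no-effect control and ±100 the full control effect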). A digest of the protocol: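 Room-temperature AlphaScreen kinase assay; pre-activated HepG2 lysate as JNK3 source, biotin-GST-cJun(1-79) substrate, 10 uM ATP, compound 15 min preincubation.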
(In Alpha technology, singlet oxygen from a donor bead excites a nearby acceptor bead.)

For experiment [8], the target named is Cytochrome P450 3A4 (Homo sapiens) (UniProt P08684). Kind of experiment: qHTS Assay for Inhibitors and Substrates of Cytochrome P450 3A4 (AID 884). Further: nearly all actives have a fitted effect of over 50% in size. Further: potency means the concentration at half of the fitted maximal effect. The gist of the method:
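20 nM human CYP3A4 with 25 uM Luciferin-PPXE (at KM) in 200 mM KPO4, preincubated 10 min with compound; NADPH regeneration started a 60 min RT reaction. Luciferin detected by luminescence, normalized to 57 uM ketoconazole as full inhibition.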

Experiment [9] has the same target. Kind of experiment: qHTS Assay for Activators of Cytochrome P450 3A4 (AID 885). Further: nearly all actives have a fitted effect of over 65% in size. A digest of the protocol:
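Steps: enzyme/substrate mix dispensed; compound added, 10 min RT; NADPH regeneration solution added, 60 min RT; luciferin detection buffer stops reaction; 20 min later luminescence measured.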

In experiment [10] the target is Cytochrome P450 2C19 (Homo sapiens) (UniProt P33261). Kind of experiment: qHTS Assay for Inhibitors and Substrates of Cytochrome P450 2C19 (AID 899). Further: potency means the concentration at half of the fitted maximal effect; nearly all actives have a fitted effect of over 60% in size. A digest of the protocol: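 5nM enzyme + 10uM Luciferin-H EGE (=KM), 50mM KPO4; cpd pin-transferred, 10 min 37C; NADPH regen, 60 min 37C; stopped w/ luciferin detection reagent, 20 min; luminescence. Normalized to 57uM ketoconazole (AC100).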

Experiment [11] addresses Dual specificity protein kinase CLK4 (Homo sapiens) (UniProt Q9HAZ1). Kind of experiment: qHTS Assay for Inhibitors of CDC-like Kinase 4 (Kinase-Glo Assay) (AID 1770). Further: nearly all actives have a fitted effect of over 65% in size. Further: potency means the concentration at half of the fitted maximal effect. A digest of the protocol: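 Inhibition was judged from remaining ATP, measured by Ultra-Glo luciferase bioluminescence after Clk4 (25 nM) had acted on RS peptide at 1 uM ATP for 4.5 hours, room temperature.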
For orientation: Quantitative high-throughput screening tests each substance at several concentrations.

Experiment [12] has the same target. Kind of experiment: qHTS Assay for Inhibitors of CDC-like Kinase 4 (ADP-FP Assay) (AID 1795).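 Further: recombinant human CLK4 phosphorylating RS repeat peptide at 1 µM ATP; on the % scale 0 is the no-effect control and ±100 the full control effect; nearly all actives have a fitted effect of over 60% in size.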 A digest of the protocol: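 Inhibition of ADP formation by 6.25 nM Clk4 is measured using 1 uM ATP and 100 uM RS repeat peptide over one hour. Produced ADP displaces a fluorescent tracer from antibody, lowering polarization.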
The target of experiment [13] is Ubiquitin carboxyl-terminal hydrolase 1 (Homo sapiens) (UniProt O94782). Kind of experiment: Inhibitors of USP1/UAF1: Pilot qHTS (AID 504865). Further: nearly all actives have a fitted effect of over 35% in size. Further: potency means the concentration at half of the fitted maximal effect. A digest of the protocol:
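Kinetic fluorescence assay: 1nM USP1/UAF1, 15 min compound preincubation, then 150nM Ub-Rho; 480/540 nm.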

Experiment [14] in a line: Primary qHTS for small molecule stabilizers of the endoplasmic reticulum resident proteome: Secreted ER Calcium Modulated Protein (SERCaMP) assay (AID 1508630). Further: on the % scale 0 is the no-effect control and ±100 the full control effect. The gist of the method:
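GLuc-SERCaMP-expressing SH-SY5Y cells, pretreated 16 h with compound, are challenged with thapsigargin to empty ER calcium stores; after 4 h, coelenterazine is added directly to the medium and luminescence is imaged.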

The target of experiment [15] is Lysosomal acid glucosylceramidase (Homo sapiens) (UniProt P04062). In words: Glucocerebrosidase-p2 (AID 348; in the data active means potency below about 10 µM; further: potency means the concentration at half of the fitted maximal effect). The note with it: purified GBA, blue fluorogenic substrate, 40 min. A digest of the protocol: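 Compounds titrated from 0.6 nM upwards against 0.2 nM enzyme in pH 5.9 citric acid/KH2PO4, taurocholate, tween-20; blue fluorogenic substrate 80 uM, 40 min room temperature, stopped and read Ex 365/Em 440 for AC50.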

Experiment [16] deals with 3',5'-cyclic-AMP phosphodiesterase 4B (Homo sapiens) (UniProt Q07343). In words: qHTS Assay for Inhibitors of PDE-IV (AID 607; active means well fitted activation curve with a large enough effect in the main read-out, with a control signal flat, not every such curve was filed as active; further: % of control where 0% means no effect). The gist of the method:
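The readout is membrane depolarisation from a cAMP-sensing CNG channel, detected with a potential dye at ex 535/em 590. Cells were HEK293-derived (endogenous PDE-IV) at 1000 cells/well, titrated up to 22.9 uM final.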

Experiment [17] is described as follows: qHTS Assay for Identification of Small Molecule Agonists for Hypoxia Response Element Signaling Pathway (AID 914; active means well fitted activation curve with a large enough effect in the signal ratio, with a control signal flat, not every such curve was filed as active; the % refers to the signal ratio; further: % of control where 0% means no effect). The note with it: ME-180 (cervical carcinoma) HRE-bla reporter, beta-lactamase ratio, CoCl2, 17 h; activation: hits give high values. A digest of the protocol: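 Reporter activity (beta-lactamase, CCF4 460nm/530nm ratio) in HRE-bla ME-180 cells is recorded after 17 h compound exposure with EC50 CoCl2 at 37 degrees Celsius. AC50 values come from titration data.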

The record followed here is PubChem BioAssay (NCATS).

A number with no mark means an inactive call. Results filed as inconclusive are left out. The source made the active and inactive calls. Unless noted, the call rests on the fitted dose curve; in most records, active means well fitted curve in the direction sought with a large enough effect; inconclusive means small, poorly fitted or top-dose-only effect, or another doubt; inactive means no such curve, though single readings can be large; an effect the other way counts as inactive or inconclusive.

Sequence of Glucocorticoid receptor (Homo sapiens) (P04150 whole entry, looked up, the tested form may be a part): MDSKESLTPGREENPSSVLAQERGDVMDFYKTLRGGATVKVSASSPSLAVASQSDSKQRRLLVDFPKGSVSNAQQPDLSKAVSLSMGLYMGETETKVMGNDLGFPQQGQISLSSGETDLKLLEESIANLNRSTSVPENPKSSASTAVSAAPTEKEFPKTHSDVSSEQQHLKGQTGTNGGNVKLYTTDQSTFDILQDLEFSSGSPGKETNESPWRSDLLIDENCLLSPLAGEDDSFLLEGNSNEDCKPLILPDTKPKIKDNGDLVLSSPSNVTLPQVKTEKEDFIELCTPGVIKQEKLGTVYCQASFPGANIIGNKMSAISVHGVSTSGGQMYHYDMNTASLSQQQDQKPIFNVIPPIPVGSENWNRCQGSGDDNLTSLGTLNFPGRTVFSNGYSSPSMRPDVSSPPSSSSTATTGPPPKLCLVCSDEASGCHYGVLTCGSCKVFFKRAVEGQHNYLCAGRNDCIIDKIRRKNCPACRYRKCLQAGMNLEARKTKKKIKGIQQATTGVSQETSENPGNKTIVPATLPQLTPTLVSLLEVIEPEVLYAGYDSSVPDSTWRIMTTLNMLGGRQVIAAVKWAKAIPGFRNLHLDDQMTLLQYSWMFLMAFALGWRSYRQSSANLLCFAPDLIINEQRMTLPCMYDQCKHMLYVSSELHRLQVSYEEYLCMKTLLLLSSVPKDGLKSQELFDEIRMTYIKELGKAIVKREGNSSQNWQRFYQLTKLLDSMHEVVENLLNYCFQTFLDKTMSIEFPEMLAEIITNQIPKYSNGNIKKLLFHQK
Sequence of Dual specificity protein kinase CLK4 (Homo sapiens) (Q9HAZ1 whole entry, looked up): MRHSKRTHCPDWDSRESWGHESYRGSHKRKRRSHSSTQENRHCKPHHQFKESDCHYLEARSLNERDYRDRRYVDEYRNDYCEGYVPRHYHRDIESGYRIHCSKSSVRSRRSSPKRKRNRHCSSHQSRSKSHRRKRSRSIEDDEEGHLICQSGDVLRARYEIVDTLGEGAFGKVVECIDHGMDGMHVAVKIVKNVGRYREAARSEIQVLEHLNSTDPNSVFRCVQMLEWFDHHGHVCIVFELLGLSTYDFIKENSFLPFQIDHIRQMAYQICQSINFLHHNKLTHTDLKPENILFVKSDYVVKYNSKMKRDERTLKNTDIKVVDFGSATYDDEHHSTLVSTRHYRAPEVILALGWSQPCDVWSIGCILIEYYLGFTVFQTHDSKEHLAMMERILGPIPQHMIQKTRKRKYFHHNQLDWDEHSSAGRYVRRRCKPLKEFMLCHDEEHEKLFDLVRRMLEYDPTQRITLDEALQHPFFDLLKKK
Sequence of Ubiquitin carboxyl-terminal hydrolase 1 (Homo sapiens) (O94782 whole entry, looked up): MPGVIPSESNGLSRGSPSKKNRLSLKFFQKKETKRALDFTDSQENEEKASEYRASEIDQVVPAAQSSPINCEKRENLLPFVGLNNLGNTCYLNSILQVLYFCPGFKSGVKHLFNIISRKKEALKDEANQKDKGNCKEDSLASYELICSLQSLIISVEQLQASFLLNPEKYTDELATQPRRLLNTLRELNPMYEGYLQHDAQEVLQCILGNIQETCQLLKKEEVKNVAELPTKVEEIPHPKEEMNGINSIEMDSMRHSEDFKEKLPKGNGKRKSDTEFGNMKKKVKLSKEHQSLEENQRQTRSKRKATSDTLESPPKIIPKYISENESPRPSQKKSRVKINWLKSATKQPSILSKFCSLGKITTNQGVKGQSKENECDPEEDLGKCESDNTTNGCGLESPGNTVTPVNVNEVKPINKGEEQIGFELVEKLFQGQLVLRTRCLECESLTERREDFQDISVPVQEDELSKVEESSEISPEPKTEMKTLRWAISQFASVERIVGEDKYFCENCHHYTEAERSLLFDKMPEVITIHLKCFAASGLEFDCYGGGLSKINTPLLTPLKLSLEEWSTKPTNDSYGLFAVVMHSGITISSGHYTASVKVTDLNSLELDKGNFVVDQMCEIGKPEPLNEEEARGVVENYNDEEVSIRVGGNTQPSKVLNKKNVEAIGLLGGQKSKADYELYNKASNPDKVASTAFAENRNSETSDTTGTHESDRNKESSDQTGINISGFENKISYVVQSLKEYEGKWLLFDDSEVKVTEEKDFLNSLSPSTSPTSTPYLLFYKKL
Sequence of Cytochrome P450 2C19 (Homo sapiens) (P33261 whole entry, looked up): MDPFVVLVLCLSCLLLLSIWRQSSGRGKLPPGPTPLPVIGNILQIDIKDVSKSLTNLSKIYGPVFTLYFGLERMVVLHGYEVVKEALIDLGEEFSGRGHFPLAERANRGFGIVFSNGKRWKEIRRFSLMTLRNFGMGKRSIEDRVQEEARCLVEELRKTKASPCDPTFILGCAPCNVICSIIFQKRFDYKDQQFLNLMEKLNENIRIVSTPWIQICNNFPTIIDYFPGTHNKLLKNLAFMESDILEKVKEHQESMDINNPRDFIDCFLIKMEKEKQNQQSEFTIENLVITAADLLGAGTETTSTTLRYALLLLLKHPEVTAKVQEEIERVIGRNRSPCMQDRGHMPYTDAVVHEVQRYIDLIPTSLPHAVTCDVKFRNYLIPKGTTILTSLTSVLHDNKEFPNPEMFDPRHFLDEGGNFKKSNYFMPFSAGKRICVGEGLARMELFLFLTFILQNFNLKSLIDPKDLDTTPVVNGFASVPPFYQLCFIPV
Sequence of Cytochrome P450 3A4 (Homo sapiens) (P08684 whole entry, looked up): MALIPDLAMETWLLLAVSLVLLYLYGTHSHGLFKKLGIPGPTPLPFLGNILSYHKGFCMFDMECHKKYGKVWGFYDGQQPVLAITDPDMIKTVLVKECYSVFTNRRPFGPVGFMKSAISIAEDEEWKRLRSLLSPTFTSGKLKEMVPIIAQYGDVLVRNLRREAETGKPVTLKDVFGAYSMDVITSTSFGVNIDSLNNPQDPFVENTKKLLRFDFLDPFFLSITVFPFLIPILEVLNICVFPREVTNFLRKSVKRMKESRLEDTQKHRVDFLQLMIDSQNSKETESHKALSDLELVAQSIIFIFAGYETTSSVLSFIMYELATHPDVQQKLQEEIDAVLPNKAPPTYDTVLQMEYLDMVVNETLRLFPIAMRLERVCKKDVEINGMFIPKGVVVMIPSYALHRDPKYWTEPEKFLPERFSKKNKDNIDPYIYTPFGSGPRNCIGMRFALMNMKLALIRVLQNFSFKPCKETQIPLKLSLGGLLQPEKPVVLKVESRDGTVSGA
Sequence of Cytochrome P450 1A2 (Homo sapiens) (P05177 whole entry, looked up): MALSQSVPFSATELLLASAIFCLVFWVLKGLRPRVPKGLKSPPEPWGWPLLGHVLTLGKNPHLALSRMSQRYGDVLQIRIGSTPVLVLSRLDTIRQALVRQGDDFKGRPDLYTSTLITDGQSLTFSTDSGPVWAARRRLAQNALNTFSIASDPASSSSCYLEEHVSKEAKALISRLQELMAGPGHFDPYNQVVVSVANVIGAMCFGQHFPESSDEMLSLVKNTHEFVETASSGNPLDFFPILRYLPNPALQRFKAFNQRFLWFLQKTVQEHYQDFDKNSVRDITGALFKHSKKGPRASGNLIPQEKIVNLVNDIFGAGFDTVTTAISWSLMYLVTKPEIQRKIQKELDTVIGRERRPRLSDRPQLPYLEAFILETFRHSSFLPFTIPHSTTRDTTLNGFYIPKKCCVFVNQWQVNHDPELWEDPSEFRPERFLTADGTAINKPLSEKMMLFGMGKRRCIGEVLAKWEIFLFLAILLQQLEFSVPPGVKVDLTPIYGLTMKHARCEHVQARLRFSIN
Sequence of Lysosomal acid glucosylceramidase (Homo sapiens) (P04062 whole entry, looked up): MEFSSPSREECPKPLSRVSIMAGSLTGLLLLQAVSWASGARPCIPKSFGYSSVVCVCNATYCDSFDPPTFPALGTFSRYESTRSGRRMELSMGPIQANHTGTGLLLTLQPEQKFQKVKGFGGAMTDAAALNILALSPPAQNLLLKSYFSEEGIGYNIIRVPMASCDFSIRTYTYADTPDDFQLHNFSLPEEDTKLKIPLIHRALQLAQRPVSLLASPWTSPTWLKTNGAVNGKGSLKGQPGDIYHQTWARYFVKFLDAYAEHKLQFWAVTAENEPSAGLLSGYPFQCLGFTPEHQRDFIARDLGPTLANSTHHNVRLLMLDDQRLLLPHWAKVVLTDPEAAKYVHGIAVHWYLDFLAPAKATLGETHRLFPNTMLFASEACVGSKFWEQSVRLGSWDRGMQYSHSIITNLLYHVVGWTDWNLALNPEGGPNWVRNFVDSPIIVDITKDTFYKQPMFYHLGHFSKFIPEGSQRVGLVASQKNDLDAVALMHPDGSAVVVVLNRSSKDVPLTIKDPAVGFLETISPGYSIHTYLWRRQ
Sequence of 3',5'-cyclic-AMP phosphodiesterase 4B (Homo sapiens) (Q07343 whole entry, looked up): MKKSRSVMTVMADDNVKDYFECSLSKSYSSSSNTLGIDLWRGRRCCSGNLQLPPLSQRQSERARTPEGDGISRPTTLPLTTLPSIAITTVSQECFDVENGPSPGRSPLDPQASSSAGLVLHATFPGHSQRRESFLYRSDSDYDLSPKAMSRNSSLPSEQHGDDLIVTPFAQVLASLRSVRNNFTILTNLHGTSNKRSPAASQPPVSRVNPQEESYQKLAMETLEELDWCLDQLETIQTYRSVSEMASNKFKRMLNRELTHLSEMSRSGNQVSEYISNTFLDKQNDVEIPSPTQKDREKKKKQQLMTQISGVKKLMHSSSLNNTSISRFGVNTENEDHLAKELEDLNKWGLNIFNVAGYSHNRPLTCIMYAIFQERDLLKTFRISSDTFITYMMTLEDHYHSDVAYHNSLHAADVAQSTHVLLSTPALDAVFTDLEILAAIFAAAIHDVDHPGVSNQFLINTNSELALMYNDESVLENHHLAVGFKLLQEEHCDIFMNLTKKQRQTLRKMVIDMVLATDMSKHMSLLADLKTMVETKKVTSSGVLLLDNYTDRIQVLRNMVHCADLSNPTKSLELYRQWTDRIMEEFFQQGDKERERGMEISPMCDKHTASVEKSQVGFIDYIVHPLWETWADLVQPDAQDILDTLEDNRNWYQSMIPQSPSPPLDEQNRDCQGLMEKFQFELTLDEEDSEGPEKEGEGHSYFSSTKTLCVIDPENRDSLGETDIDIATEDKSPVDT

On to `COc1cccc(-c2nccc(NCc3ccc(OC)cc3OC)n2)c1`, for which the activity change, negative = inhibition in [1] is -28.1%; in experiment [3] it was -2.27%. Besides, the Potency in experiment [2] is 1 µM (active); in experiment [5], more than 46 µM; in experiment [6] it was more than 46 µM; in [8] it was 3.16 µM (active); in experiment [10], 2.51 µM (active); in experiment [11], 31.6 µM (active). Also, the activity, negative = inhibition in experiment [4] is -11.4%. The Potency result in experiment [7], in experiment [9], in experiment [12] and in experiment [13] was “inactive” each time. The outcome in experiment [14] was inactive.

`Clc1ccccc1-c1nc(NCc2cccnc2)c2ccccc2n1`: the activity change, negative = inhibition in experiment [1] was -8.93%; in experiment [3], 17.1%. The Potency in experiment [2] was 0.631 µM (active); in experiment [5], more than 46 µM; in experiment [6] it was more than 46 µM; in [8], 2.51 µM (active); in experiment [11], 28.2 µM (active); in experiment [13] it was 20 µM (active). The activity, negative = inhibition in experiment [4] is -13.8%. The Potency entry in [7] and in experiment [9] was “inactive” throughout. For the same compound, the result in [14] was inactive.

As for `CN(C)c1ccc(-c2cncnc2Nc2ccccc2)cc1`, the Potency in experiment [15] is more than 11.4 µM; in [2], 0.398 µM (active); in experiment [5] it was more than 46 µM; in experiment [6], more than 46 µM; in experiment [8] it was 0.631 µM (active); in experiment [10] it was 0.316 µM (active). Besides, the Potency in experiment [11] is 22.4 µM (active). Besides, the results for the activity change, negative = inhibition in [1] and in experiment [3] were -29.4% and -2.66%, respectively. Moreover, in [4], the activity, negative = inhibition is -12%. The Potency entry in experiment [9] and in [13] was “inactive” each time. Besides, the outcome in experiment [14] was inactive.

Turning to `Cc1cnc(CNc2nc(-c3ccoc3)nc3ccccc23)cn1`, the Potency is more than 11.4 µM in experiment [15], 2 µM (active) in [2], more than 46 µM in experiment [5] and more than 46 µM in experiment [6]. Further, the activity change, negative = inhibition in experiment [1] is -13.5%. In addition, in experiment [4], the activity, negative = inhibition was 9.84%. Further, the Potency entry in [7], in [16], in [9], in experiment [11] and in experiment [13] was “inactive” in each case. Besides, the activation in experiment [17] is -5.75%. Also, the result in [14] was inactive.

In the case of `Clc1ccccc1-c1cc(NCc2ccccc2)ncn1`, the Potency in experiment [15] was more than 11.4 µM; in [2] it was 3.98 µM (active); in experiment [5] it was more than 46 µM; in experiment [6] it was more than 46 µM; in [10], 7.94 µM (active); in [11], 25.1 µM (active). Besides, the figures for the activity change, negative = inhibition in experiment [1] and in [3] were 0.871% and 1.92%, respectively. For the same compound, the activity, negative = inhibition in [4] is 4.36%. Besides, the Potency entry in experiment [7] and in experiment [8] was “inactive” throughout. Also, the result in [14] was inactive.

`Cc1noc(C)c1-c1nc(Nc2ccccc2)c2ccccc2n1`: the activity change, negative = inhibition in [1] is -13.6%; in experiment [3] it was -11.8%. In addition, the Potency in [2] was 0.251 µM (active); in experiment [5] it was more than 46 µM; in experiment [6], more than 46 µM; in experiment [8] it was 6.31 µM (active). Further, in experiment [4], the activity, negative = inhibition was -8.68%. Also, the Potency entry in [7], in experiment [9], in [11], in experiment [12] and in experiment [13] was “inactive” throughout. Further, in experiment [14], the outcome was inactive.

For `CCNc1ncc2nc(-c3cccc(C#N)c3)c(=O)n(Cc3cccc(OC)c3)c2n1`, the activity change, negative = inhibition is -6.16% in experiment [1] and -14.9% in experiment [3]. For the same compound, the activity, negative = inhibition in experiment [4] was -8.97%. Also, the Potency in experiment [5] is more than 9.22 µM; in experiment [6], more than 46 µM. The Potency entry in experiment [7], in experiment [16], in experiment [11], in experiment [12] and in experiment [13] was “inactive” each time. Besides, the result in [14] was inactive.
